Inhibition data for seven compounds are collected here from PubChem BioAssay.

The structures appear in SMILES notation. “And” between values parts separate entries of the source, which are not always exact repeats. Equal entries are not always repeated. The source made the active and inactive calls. Cut-off read from the data, not from the text of the source: active = inhibition above about 80%; inactive = the rest.

The nature of one assay: LFS_MB_P medulloblastoma growth inhibition, cell-based, chromothripsis tumors, cisplatin or BGB combos (AID 1671449).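 Note: cells exposed for 96 hours; 0% = vehicle DMSO and 100% = killing by high DMSO.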 To be noted: LFS_MB_P medulloblastoma cells, at 0.5 µM, stronger effect = higher value.
In general, inhibition refers to the change of the read-out against control, counted positive when it falls. For the compound `CNNCc1ccc(C(=O)NC(C)C)cc1`, the inhibition is -4.96% (inactive) and -7.28% (inactive).

In the case of `O=NN(CCCl)C(=O)NC1CCCCC1`, the inhibition is -24.1% (inactive) and -26.9% (inactive).

As to `O=NN(CCCl)C(=O)NCCCl`, the inhibition was -2.88% (inactive).

In the case of `O=c1c(O)c(-c2ccc(O)c(O)c2)oc2cc(O)cc(O)c12`, the inhibition is -5.93% (inactive).

As to `Nc1nc(=S)c2[nH]cnc2[nH]1`, the inhibition was -26.3% (inactive).

Consider `CC(N)C12CC3CC(CC(C3)C1)C2` (stereo not given), for which the inhibition was 6% (inactive).

In the case of `O=c1oc2c(O)c(O)cc3c(=O)oc4c(O)c(O)cc1c4c23`, the inhibition was -26.4% (inactive).

The same assay, now with this note: LFS_MB_P medulloblastoma cells, measured here: combination with BGB IC20, at 0.005 µM.
Regarding `CNNCc1ccc(C(=O)NC(C)C)cc1`, the inhibition is 0.865% and -3.27%.

In the case of `O=NN(CCCl)C(=O)NC1CCCCC1`, the inhibition is -12.9% and -1.3%.

In the case of `O=NN(CCCl)C(=O)NCCCl`, the inhibition was -4.26%.

In the case of `O=c1c(O)c(-c2ccc(O)c(O)c2)oc2cc(O)cc(O)c12`, the inhibition worked out at 17%.

For the compound `Nc1nc(=S)c2[nH]cnc2[nH]1`, the inhibition was -7.21%.

On to `CC(N)C12CC3CC(CC(C3)C1)C2` (stereo not given), for which the inhibition was -16.1%.

Turning to `O=c1oc2c(O)c(O)cc3c(=O)oc4c(O)c(O)cc1c4c23`, the inhibition is 13.8%.

Still in this assay, the particulars now being: LFS_MB_P medulloblastoma cells, measured here: combination with BGB IC40, at 0.005 µM.
On to `CNNCc1ccc(C(=O)NC(C)C)cc1`, for which the inhibition is 4.15% and 7.38%.

Regarding `O=NN(CCCl)C(=O)NC1CCCCC1`, the inhibition is -38% and -34.1%.

For `O=NN(CCCl)C(=O)NCCCl`, the inhibition is -31.6%.

`O=c1c(O)c(-c2ccc(O)c(O)c2)oc2cc(O)cc(O)c12`: the inhibition was 13.5%.

In the case of `Nc1nc(=S)c2[nH]cnc2[nH]1`, the inhibition was -35.9%.

As to `CC(N)C12CC3CC(CC(C3)C1)C2` (stereo not given), the inhibition was -38.1%.

Turning to `O=c1oc2c(O)c(O)cc3c(=O)oc4c(O)c(O)cc1c4c23`, the inhibition is -25.9%.

Still in this assay, the particulars now being: LFS_MB_P medulloblastoma cells, measured here: combination with BGB IC40, at 0.05 µM.
`CNNCc1ccc(C(=O)NC(C)C)cc1`: the inhibition is -4.16% and -2.23%.

`O=NN(CCCl)C(=O)NC1CCCCC1`: the inhibition was -45.8% and -16.7%.

As for `O=NN(CCCl)C(=O)NCCCl`, the inhibition is -3.31%.

In the case of `O=c1c(O)c(-c2ccc(O)c(O)c2)oc2cc(O)cc(O)c12`, the inhibition worked out at 25.1%.

With `Nc1nc(=S)c2[nH]cnc2[nH]1`, the inhibition was -9.84%.

Consider `CC(N)C12CC3CC(CC(C3)C1)C2` (stereo not given), for which the inhibition was -30.6%.

As to `O=c1oc2c(O)c(O)cc3c(=O)oc4c(O)c(O)cc1c4c23`, the inhibition is -14%.

Still in this assay, the particulars now being: LFS_MB_P medulloblastoma cells, measured here: combination with cisplatin, at 0.5 µM, stronger effect = higher value.
Take `CNNCc1ccc(C(=O)NC(C)C)cc1`: the inhibition is -13.4% and -33.1%.

Turning to `O=NN(CCCl)C(=O)NC1CCCCC1`, the inhibition was -40% and -38.1%.

On to `O=NN(CCCl)C(=O)NCCCl`, for which the inhibition was determined as 2.24%.

Take `O=c1c(O)c(-c2ccc(O)c(O)c2)oc2cc(O)cc(O)c12`: the inhibition is -24.2%.

Turning to `Nc1nc(=S)c2[nH]cnc2[nH]1`, the inhibition was -38.8%.

As to `CC(N)C12CC3CC(CC(C3)C1)C2` (stereo not given), the inhibition was determined as 9.24%.

Consider `O=c1oc2c(O)c(O)cc3c(=O)oc4c(O)c(O)cc1c4c23`, for which the inhibition is -13.4%.
